Where “and” joins values, the source holds several entries; their conditions need not be identical. Identical values can stand only once. Records with an inconclusive call do not appear. A structure can be active in one record and inactive in another. Calls of active or inactive are those of the source. Unless noted, calls follow the shape of the dose curve; as a rule, active = well fitted curve in the direction sought with a large enough effect in the repeat runs; inconclusive = weak or mixed curves; inactive = no such curve, though single readings can be large; an effect the other way counts as inactive or inconclusive.

The values below come from PubChem BioAssay (Tox21).

Experiment [1] can be described thus: qHTS assay to identify small molecule agonists of the vitamin D receptor (VDR) signaling pathway - cell viability counter screen (AID 743224). Also: nearly all actives have a fitted effect of over 50% in size. In a few lines:
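Plated VDR-bla cells (4 h, 37C) received compound, incubated 16 h, then LiveBLAzer substrate 2 h RT; CellTiter-Glo added afterwards, luminescence read at 30 min.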
A general note: qHTS replaces the single test concentration by a dilution series.

Experiment [2] can be described thus: qHTS assay to identify small molecule antagonists of the vitamin D receptor (VDR) signaling pathway - cell viability counter screen (AID 743225). Also: nearly all actives have a fitted effect of over 50% in size. The method in brief:
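Cells (VDR-UAS-bla HEK 293T) are plated, rested 4 h at 37C, dosed with compound and 3 nM final 1-alpha,25-dihydroxy vitamin D3, and incubated 16 h. Viability is taken from CellTiter-Glo luminescence in the reporter wells.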

Experiment [3] can be described thus: qHTS assay to identify small molecule agonists of the NFkB signaling pathway (AID 1159509; active = well fitted curve in the direction sought with a large enough effect in the signal ratio in the repeat runs, not every such curve was filed as active; the % refers to the signal ratio). The method in brief: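 After overnight attachment, reporter cells received test compounds, DMSO or positive controls and were incubated 5 hr at 37 C. FRET substrate was then added for 1.5 hr at room temperature before dual-emission fluorescence reading.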
A short description of experiment [4]: qHTS assay to identify small molecule agonists of the NFkB signaling pathway - cell viability counter screen (AID 1159515; calls by dose curve; also: nearly all actives have a fitted effect of over 55% in size). The method in brief:
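Using the same wells as the NFkB reporter read, ME-180 NFkB-bla cells given compounds for 5 hr were assessed for viability via CellTiter-Glo, with luminescence taken after a 30 min room-temperature incubation.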

A short description of experiment [5]: qHTS assay to identify small molecule agonists of the endoplasmic reticulum stress response signaling pathway (AID 1159516; active = well fitted activation curve with a large enough effect in the signal ratio in the repeat runs, not every such curve was filed as active; the % refers to the signal ratio). The method in brief:
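An ESRE-bla HeLa cell assay: compounds were pin-transferred from DMSO onto overnight-plated cells and left 5 hr at 37 C. Substrate was then loaded for 2 hr at room temperature before reading fluorescence at 460 nm and 530 nm.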

Experiment [6] is described as follows: qHTS assay to identify small molecule agonists of the endoplasmic reticulum stress response signaling pathway - cell viability counter screen (AID 1159517; calls by dose curve;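 also: HeLa cells carrying an ER stress response element beta-lactamase reporter; nearly all actives have a fitted effect of over 50% in size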). The method in brief:
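Counter-screen wells were identical to the reporter wells. Cells were plated at 1,500 per well and dosed for 5 hr, then read for luminescence 30 min after CellTiter-Glo addition.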

Experiment [7] can be described thus: qHTS assay to identify small molecule antagonists of the retinoid-related orphan receptor gamma (ROR-gamma) signaling pathway - cell viability counter screen (AID 1159520). Also: nearly all actives have a fitted effect of over 50% in size. In a few lines:
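Tet-on ROR gamma CHO cells were given compounds for 2 hr, then doxycycline hyclate at 1 uM final, and incubated 16 hr at 37 C. Viability was measured as ATP content by CellTiter-Glo luminescence.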

The target of experiment [8] is Nuclear receptor ROR-gamma (Homo sapiens) (UniProt P51449). In words: qHTS assay to identify small molecule antagonists of the retinoid-related orphan receptor gamma (ROR-gamma) signaling pathway (AID 1159521; also: nearly all actives have a fitted effect of over 50% in size; also: potency is read from the fitted curve at half-maximal effect). The method in brief:
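RORγ antagonism is scored from reduced reporter luminescence in Tet-on CHO cells. Induction used 1 uM final doxycycline hyclate for 16 h at 37 C, following a 2 h compound exposure.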

The nature of experiment [9]: qHTS assay to identify small molecule agonists of the AP-1 signaling pathway - cell viability counter screen (AID 1159525; calls by dose curve; also: nearly all actives have a fitted effect of over 55% in size). In a few lines: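 AP-1-bla ME-180 cells in Opti-MEM with 0.5% dialyzed FBS, compound exposure 5 h at 37 C in 15-point titration. Viability read in the same wells as ATP content by CellTiter-Glo luminescence, normalised to tetra-n-octylammonium bromide and DMSO controls.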

Experiment [10] can be described thus: qHTS assay to identify small molecule agonists of the AP-1 signaling pathway (AID 1159526; calls by dose curve).
The target of experiment [11] is Retinoic acid receptor RXR-alpha (Homo sapiens) (UniProt P19793). In words: qHTS assay to identify small molecule agonists of the RXR signaling pathway (AID 1159527; calls by dose curve; also: nearly all actives have a fitted effect of over 35% in size). In a few lines:
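qHTS of the Tox21 10K library in GeneBLAzer RXR-alpha HEK 293T cells carrying a beta-lactamase reporter […]; 16 hr treatment, 9-cis retinoic acid as agonist control, FRET read-out.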

A short description of experiment [12]: qHTS assay to identify small molecule agonists of the RXR signaling pathway - cell viability counter screen (AID 1159529). Also: nearly all actives have a fitted effect of over 50% in size. Also: potency is read from the fitted curve at half-maximal effect. In a few lines:
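Cell viability is measured by CellTiter-Glo luminescence, 30 min at room temperature, in wells already read for beta-lactamase. Engineered HEK 293T cells (RXR-alpha-UAS-bla) are dosed 16 hr at 37 C. Tetraoctyl ammonium bromide serves as positive control.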

A short description of experiment [13]: qHTS assay to identify small molecule antagonists of the retinoid acid receptor (RAR) signaling pathway - cell viability counter screen (AID 1159551). Also: nearly all actives have a fitted effect of over 35% in size. The method in brief: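 Retinol-stimulated (1 uM final) C3RL4 cells, compound 6 h, 37 C; readout CellTiter-Glo luminescence (ATP) after 30 min RT incubation.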
A short description of experiment [14]: qHTS assay to identify small molecule antagonists of the retinoic acid receptor (RAR) signaling pathway (AID 1159552; also: nearly all actives have a fitted effect of over 50% in size). The method in brief:
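Quantitative HTS in C3RL4 RARE-luciferase reporter cells. Compounds were added with 1 uM (final) retinol; luminescence was read after 6 hr.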

A short description of experiment [15]: qHTS assay to identify small molecule agonists of the retinoic acid receptor (RAR) signaling pathway (AID 1159553). The settings on record: C3RL4 RARE luciferase reporter, agonist, 6 h; activation: at 73.3 µM (top of the series) unless noted. In a few lines:
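Reporter readout comes from luciferase under RARE control in C3RL4 cells; compound exposure lasts 6 hr at 37 C in 5% CO2, and luminescence is recorded following a 30 min room-temperature incubation with reagent.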

Chain of Retinoic acid receptor RXR-alpha (Homo sapiens) (P19793 whole entry, looked up): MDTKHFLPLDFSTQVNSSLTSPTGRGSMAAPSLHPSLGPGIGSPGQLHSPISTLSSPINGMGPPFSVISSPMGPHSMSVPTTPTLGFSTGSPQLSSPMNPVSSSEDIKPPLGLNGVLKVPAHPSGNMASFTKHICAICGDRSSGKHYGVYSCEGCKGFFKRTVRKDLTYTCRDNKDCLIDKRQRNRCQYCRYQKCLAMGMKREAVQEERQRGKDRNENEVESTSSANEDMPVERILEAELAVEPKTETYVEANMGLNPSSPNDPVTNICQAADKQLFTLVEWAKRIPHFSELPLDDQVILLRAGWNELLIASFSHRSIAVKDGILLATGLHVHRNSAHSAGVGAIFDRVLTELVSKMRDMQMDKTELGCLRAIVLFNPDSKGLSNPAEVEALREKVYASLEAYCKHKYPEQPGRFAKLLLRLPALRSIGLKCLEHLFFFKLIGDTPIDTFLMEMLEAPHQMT

For `CCC(C)(c1ccc(O)cc1)c1ccc(O)cc1`, the Potency entry in experiment [1], in experiment [2], in [4], in experiment [6], in [7] and in experiment [9] was “inactive” each time. The Potency result in [11], in experiment [12] and in experiment [13] was “inactive” in each case. Further, the call in experiment [3], in experiment [5] and in experiment [10] was inactive. For the same compound, in experiment [8], the Potency is 54.4 µM (active).
As for `Nc1c(Cl)cc([N+](=O)[O-])cc1Cl`, the Potency entry in [1], in [2], in experiment [4], in [6], in [7] and in experiment [9] was “inactive” in each case. The Potency entry in experiment [11], in [12], in [13], in experiment [14] and in experiment [15] was “inactive” in each case. Moreover, the call in experiment [3], in experiment [5] and in experiment [10] was inactive. Moreover, the Potency result in experiment [8] was “inactive and 27.3 µM (active)”.
For the compound `N#CCCCl`, the Potency result in experiment [1], in experiment [2], in experiment [4], in experiment [6], in [7] and in [8] was “inactive” throughout. Moreover, the Potency entry in experiment [9], in experiment [11], in experiment [12], in experiment [13], in [14] and in [15] was “inactive” in each case. Moreover, the call in experiment [3], in [5] and in experiment [10] was inactive.
As to `Oc1cc(Cl)c(Cl)cc1Cl`, the Potency result in [1], in [2], in experiment [4], in experiment [6], in experiment [7] and in experiment [9] was “inactive” each time. Further, the Potency entry in [11], in [12] and in [13] was “inactive” throughout. In addition, the compound was classed as inactive in experiment [3], in [5] and in experiment [10]. In addition, the Potency in [8] is 48.2 µM (active).
Take `NC(=S)Nc1ccccc1`: the Potency result in experiment [1], in experiment [2], in experiment [4], in experiment [6], in [7] and in experiment [9] was “inactive” in each case. Further, the Potency result in [11], in [13], in experiment [14] and in [15] was “inactive” in each case. Moreover, the compound was classed as inactive in experiment [3], in experiment [5] and in experiment [10]. The Potency was 31.1 µM (active) and inactive in experiment [8]; 25 µM (active) and inactive in [12].
Consider `CCC(C)c1ccc(O)cc1` (centres undefined), for which the Potency entry in experiment [1], in experiment [2], in experiment [4], in experiment [6], in experiment [7] and in experiment [8] was “inactive” in each case. Besides, the Potency result in experiment [9], in [11], in experiment [12] and in experiment [13] was “inactive” in each case. Besides, the result in [3], in experiment [5] and in [10] was inactive.
As to `Nc1cccnc1`, the Potency result in experiment [1], in experiment [2], in [4], in [6], in experiment [7] and in experiment [8] was “inactive” throughout. Also, the Potency result in [9], in [11], in [12], in [13], in experiment [14] and in experiment [15] was “inactive” in each case. Further, the outcome in experiment [3], in [5] and in experiment [10] was inactive.
Take `CCCCC(CC)COC(=O)c1ccc(C(=O)OCC(CC)CCCC)c(C(=O)OCC(CC)CCCC)c1` (centres undefined): the Potency result in [1], in [2], in [4], in experiment [6], in experiment [7] and in experiment [8] was “inactive” in each case. The Potency result in [9], in experiment [11], in experiment [12], in [13], in experiment [14] and in experiment [15] was “inactive” throughout. The compound was classed as inactive in experiment [3], in experiment [5] and in experiment [10].
For `O=Cc1ccco1`, the Potency result in experiment [1], in [2], in [4], in [6], in experiment [7] and in experiment [8] was “inactive” each time. The Potency entry in experiment [9], in experiment [11], in experiment [12], in experiment [13], in [14] and in experiment [15] was “inactive” in each case. The compound was classed as inactive in experiment [3], in experiment [5] and in experiment [10].
